This test has as its system A549. As to the kind of experiment: relative viability (normalised to negative control = 1, bortezomib = 0) (fraction); higher = less cytotoxic. As to conditions: inflammatory serum-free RHB-A with cytokines + LPS, 5 d + 24 h CellTiter-Blue. On the technique in general: Alamar Blue is a resazurin reagent that responds to reducing activity.
Where [1] appears, read: compound 30 nM, GSK126 pretreatment: 5 uM GSK126.
The mark [2] stands for this setting: compound 30 nM, GSK126 pretreatment: none (vehicle).
Where [3] appears, read: compound 300 nM, GSK126 pretreatment: 5 uM GSK126.
Setting [4] is: compound 300 nM, GSK126 pretreatment: none (vehicle).

Structures can show the parent of a compound that is named as a salt. ± gives the standard deviation of the averaged measurements.

As to `CS(=O)(=O)OCCCCOS(C)(=O)=O` [Busulfan], the relative viability runs as follows: under setting [1], 0.889 ± 0.017; under setting [2], 0.865 ± 0.038; under setting [3], 0.916 ± 0.067; under setting [4], 0.893 ± 0.024.
The matching figures for `O=C(Nc1cccc(Cl)c1)Nc1ncc(CCNc2ncnc3ccsc23)s1` [SNS-314 Mesylate]: 0.763 ± 0.13, 0.639 ± 0.054, 0.689 ± 0.16 and 0.505 ± 0.1.
The matching figures for `COc1cccc2cc(-c3nc(C4CCC(C(=O)O)CC4)n4ncnc(N)c34)[nH]c12` (centres undefined): 0.815 ± 0.016, 0.797 ± 0.045, 0.588 ± 0.07 and 0.718 ± 0.055.
The matching figures for `CO[C@@]12[C@H](COC(N)=O)C3=C(C(=O)C(C)=C(N)C3=O)N1C[C@@H]1N[C@@H]12` [Mitomycin; Mitomycin C]: 0.827 ± 0.16, 0.845 ± 0.092, 0.58 ± 0.1 and 0.47 ± 0.05.
In the case of `COc1cc2nccc(Oc3ccc(NC(=O)Nc4ccc(F)cc4F)c(F)c3)c2cc1OC`, the relative viability is, setting by setting: under setting [1], 0.86 ± 0.097; under setting [2], 0.832 ± 0.051; under setting [3], 0.916 ± 0.12; under setting [4], 1.01 ± 0.075.
Regarding `CCC1=C[C@@H]2CN(C1)Cc1c([nH]c3ccccc13)[C@@](C(=O)OC)(c1cc3c(cc1OC)N(C)[C@H]1[C@@](O)(C(=O)OC)[C@H](OC(C)=O)[C@]4(CC)C=CCN5CC[C@]31[C@@H]54)C2` [Vinorelbine tartrate], the relative viability is 0.403 ± 0.049 under setting [1], 0.444 ± 0.021 under setting [2], 0.376 ± 0.056 under setting [3] and 0.307 ± 0.025 under setting [4].
The matching figures for `O=c1cc(N2CCOCC2)oc2c(-c3cccc4c3sc3ccccc34)cccc12`: 0.877 ± 0.026, 0.869 ± 0.057, 0.922 ± 0.055 and 0.919 ± 0.072.
On the same counts, the results for `CCCCCOC(=O)Nc1nc(=O)n([C@@H]2O[C@H](C)[C@@H](O)[C@H]2O)cc1F` [Capecitabine] are 0.858 ± 0.12, 0.867 ± 0.12, 0.892 ± 0.14 and 0.965 ± 0.12.
Take `CN(C)Cc1cccc(N=C(c2ccccc2)c2c(O)[nH]c3cc(C(N)=O)ccc23)c1`: the relative viability under setting [1] was found to be 0.984 ± 0.17, the relative viability under setting [2] stood at 0.911 ± 0.16, the relative viability under setting [3] was 1.08 ± 0.2 and the relative viability under setting [4] was 0.942 ± 0.13.
On the same counts, the results for `O=c1[nH]cc(F)c(=O)[nH]1` [5-Fluorouracil; Fluorouracil] are 0.96 ± 0.07, 0.911 ± 0.063, 0.865 ± 0.13 and 0.924 ± 0.026.
On the same counts, the results for `COc1cc2nccc(Oc3ccc(NC(=O)Nc4cc(C)on4)c(Cl)c3)c2cc1OC` [AV-951(Tivozanib)] are 0.919 ± 0.12, 0.927 ± 0.12, 1.1 ± 0.11 and 1.18 ± 0.18.
On to `CN(N=O)C(=O)N[C@@H]1[C@@H](O)[C@H](O)[C@@H](CO)O[C@@H]1O` [Streptozocin], for which the relative viability was found to be 0.985 ± 0.071 under setting [1], 0.903 ± 0.13 under setting [2], 1.01 ± 0.15 under setting [3] and 1.08 ± 0.088 under setting [4].
Turning to `C=CC(=O)N1CCC[C@@H](n2nc(-c3ccc(Oc4ccccc4)cc3)c3c(N)ncnc32)C1`, the relative viability was 0.769 ± 0.14 under setting [1], 0.718 ± 0.11 under setting [2], 0.429 ± 0.02 under setting [3] and 0.41 ± 0.048 under setting [4].
As to `C[C@]12CC[C@H](O)CC1=CC[C@@H]1[C@@H]2CC[C@]2(C)C(c3cccnc3)=CC[C@@H]12` [Abiraterone], the relative viability runs as follows: under setting [1], 0.893 ± 0.12; under setting [2], 0.869 ± 0.13; under setting [3], 0.937 ± 0.15; under setting [4], 1.03 ± 0.098.
The matching figures for `CN1CCN(CCOc2cc(OC3CCOCC3)c3c(Nc4c(Cl)ccc5c4OCO5)ncnc3c2)CC1` [AZD0530(Saracatinib)]: 0.831 ± 0.073, 0.827 ± 0.071, 0.746 ± 0.057 and 0.914 ± 0.038.
The matching figures for `Cn1c(Nc2ccc(C(F)(F)F)cc2)nc2cc(Oc3ccnc(-c4ncc(C(F)(F)F)[nH]4)c3)ccc21`: 0.826 ± 0.12, 0.699 ± 0.17, 0.427 ± 0.11 and 0.347 ± 0.037.
For the compound `COc1cccc2c1C(=O)c1c(O)c3c(c(O)c1C2=O)C[C@@](O)(C(C)=O)C[C@@H]3O[C@H]1C[C@H](N)[C@H](O)[C@H](C)O1` [Daunorubicin hydrochloride; Daunorubicin HCl], the relative viability runs as follows: under setting [1], 0.839 ± 0.095; under setting [2], 0.765 ± 0.056; under setting [3], 0.133 ± 0.019; under setting [4], 0.143 ± 0.021.
On the same counts, the results for `CCCS(=O)(=O)Nc1ccc(F)c(C(=O)c2c[nH]c3ncc(Cl)cc23)c1F` are 0.771 ± 0.062, 0.725 ± 0.028, 0.851 ± 0.19 and 1.02 ± 0.074.
On the same counts, the results for `Cc1[nH]c(/C=C2\C(=O)Nc3ccc(S(=O)(=O)N(C)c4cccc(Cl)c4)cc32)c(C)c1C(=O)N1CCN(C)CC1` are 0.89 ± 0.053, 0.887 ± 0.099, 1.03 ± 0.01 and 1.03 ± 0.01.
On the same counts, the results for `Cn1cnc(-c2cc3nccc(Oc4ccc(NC(=S)NC(=O)Cc5ccccc5)cc4F)c3s2)c1` are 0.819 ± 0.071, 0.832 ± 0.051, 0.838 ± 0.093 and 0.945 ± 0.065.
Regarding `O=C(CCBr)N1CCN(C(=O)CCBr)CC1` [Pipobroman], the relative viability is, setting by setting: under setting [1], 0.735 ± 0.045; under setting [2], 0.705 ± 0.026; under setting [3], 0.725 ± 0.096; under setting [4], 0.822 ± 0.12.
On the same counts, the results for `CC(C)(C)c1cnc(CSc2cnc(NC(=O)C3CCNCC3)s2)o1` are 0.859 ± 0.1, 0.811 ± 0.056, -0.00432 ± 0.0019 and -0.0017 ± 0.0016.
On the same counts, the results for `CNNCc1ccc(C(=O)NC(C)C)cc1` [Procarbazine hydrochloride; Procarbazine] are 0.962 ± 0.15, 0.915 ± 0.14, 0.997 ± 0.12 and 0.967 ± 0.06.
The matching figures for `Oc1ncnc2[nH]ncc12` [Allopurinol]: 0.988 ± 0.076, 0.996 ± 0.03, 0.952 ± 0.11 and 0.974 ± 0.066.
For `OCCn1cc(-c2cnc3nnn(Cc4ccc5ncccc5c4)c3n2)cn1`, the relative viability was found to be 0.969 ± 0.045 under setting [1], 0.9847 ± 0.0075 under setting [2], 0.972 ± 0.058 under setting [3] and 0.9557 ± 0.0093 under setting [4].
The matching figures for `Nc1nc(Cl)nc2c1ncn2[C@@H]1O[C@H](CO)[C@@H](O)[C@@H]1F` [Clofarabine]: 0.74 ± 0.12, 0.693 ± 0.026, 0.28 ± 0.047 and 0.256 ± 0.027.

For the origin of these results see the supplement of paper PMC6279402.
